Compound activity (PubChem BioAssay)
An excerpt weighted towards active compounds, which were near 2.6% of everything screened.
APOBEC3A inh – blocks human APOBEC3A ssDNA deamination; actives 0.41% (n = 330,000); P31941; inhibition, % at 20 µM; recombinant A3A, FAM/TAMRA ssDNA deamination fluorescence;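 active means at least 40% inhibition at 20 µM here, with at most 30% in a related deaminase screen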
Target sequence (P31941 whole entry, looked up): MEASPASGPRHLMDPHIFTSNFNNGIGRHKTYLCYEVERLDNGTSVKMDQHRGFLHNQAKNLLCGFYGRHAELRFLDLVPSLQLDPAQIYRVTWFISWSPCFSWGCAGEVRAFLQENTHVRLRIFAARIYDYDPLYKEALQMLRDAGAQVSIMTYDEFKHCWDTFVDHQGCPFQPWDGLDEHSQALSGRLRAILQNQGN
PABP1 MLLE inh – inhibitors of microRNA-mediated deadenylation, human PABP1 MLLE binding | P11940 | GST-MLLE / FITC-PAM2 fluorescence polarization | actives 0.36% (n = 360,000) | inhibition, % at 20 µM; in the data active means inhibition above about 35%, passing the limit was not always enough
PABP FP inh – PABP-poly(A) binding inhibition; P11940; PABP-poly(A) RNA binding, fluorescence polarization; calls only at 35 µM; actives 1% (n = 290,000);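 further: calls also rest on retests at 20 µM and on dose response follow-up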
PHOSPHO1 block – inhibitors of human PHOSPHO1 phosphatase. Q8TCT1. recombinant PHOSPHO1, absorbance phosphatase assay. inhibition, % at 13.3 µM. actives 1.1% (n = 290,000). AID 1565; in the data active means inhibition above about 60%
APOBEC3G inh – inhibitors of human APOBEC3G DNA deaminase. actives 0.28% (n = 330,000). inhibition, % at 20 µM. Q9HC16. recombinant A3G, ssDNA deamination FAM/TAMRA fluorescence;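 active means inhibition of at least 40% at 20 µM, with no more than 30% in the related APOBEC3A deaminase screen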
Target sequence (Q9HC16 whole entry, looked up): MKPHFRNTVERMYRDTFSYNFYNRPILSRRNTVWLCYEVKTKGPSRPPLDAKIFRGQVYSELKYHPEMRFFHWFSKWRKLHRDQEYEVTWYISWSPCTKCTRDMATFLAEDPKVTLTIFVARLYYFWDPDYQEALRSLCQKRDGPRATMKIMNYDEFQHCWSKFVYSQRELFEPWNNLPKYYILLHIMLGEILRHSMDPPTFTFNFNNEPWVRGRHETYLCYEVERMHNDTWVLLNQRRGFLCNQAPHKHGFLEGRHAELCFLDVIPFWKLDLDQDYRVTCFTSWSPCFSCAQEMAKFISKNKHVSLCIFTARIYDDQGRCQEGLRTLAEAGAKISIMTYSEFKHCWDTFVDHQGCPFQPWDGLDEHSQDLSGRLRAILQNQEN
eIF4H FP inh – inhibitors of RNA binding by human eIF4H; Q15056; eIF4H fluorescence polarization binding assay; inhibition, % at 35 µM; actives 0.94% (n = 290,000); AID 2012;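 further: calls also rest on retests at 20 µM and on dose response follow-up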
A number is an active result; 0 = inactive; ? = inconclusive; - = no result shown; + = active, no number. Unless noted, how the calls were made is not given here.

SMILES	APOBEC3A inh	PABP1 MLLE inh	PABP FP inh	PHOSPHO1 block	APOBEC3G inh	eIF4H FP inh
Cn1cnnc1SCC(=O)N1CCC(Cc2ccccc2)CC1	0	0	0	63.4	0	0
Cc1cccc(-n2c(CNC(=O)c3ccc(S(=O)(=O)N4CCCC4)cc3)n[nH]c2=S)c1	0	0	0	80.3	0	0
COc1cc(NC(=O)c2cccs2)c(C(=O)OCC(=O)NCc2ccco2)cc1OC	0	0	+	0	0	89.4
CCn1c(NN)nc2sc3c(c2c1=O)CCC3	0	0	+	86.5	0	52.3
O=c1c2ccccc2nnn1CSc1nc2ccccc2[nH]1	0	0	0	0	0	0
CC(C)OCCCNS(=O)(=O)c1ccc2c(c1)oc(=O)n2C	0	0	0	0	0	0
CC(Oc1ccc(F)cc1)C(=O)NN (stereo unspecified)	0	0	0	0	0	0
N#C/C(=N\Nc1ccc(S(=O)(=O)N2CCCCC2)cc1)C(N)=S	0	0	0	0	0	0
Cc1ccc(S(=O)(=O)N2CCOCC2)cc1NC(=O)c1cccc(S(=O)(=O)N2CCCC2)c1	0	0	0	0	0	0
Cc1cc(C)c2c(c1)-c1c(ssc1=S)C(C)(C)N2C(=O)CSc1nncn1C	0	0	0	62	0	0
Cc1ccccc1OCC(=O)N=Nc1c(O)n(C)c2ccccc12	0	0	0	0	0	0
O=C(NC(=S)Nc1nc(-c2ccccc2)cs1)c1cncc(Br)c1	0	45	0	0	0	0
CCOC(=O)c1cc2sc(C)cc2n1CCCN1C(=O)c2ccccc2C1=O	0	0	0	0	0	0
COCCN(CCOC)Cc1c(O)ccc2c1O/C(=C\c1ccc(C)o1)C2=O	0	0	0	0	0	51
O=C1NC2(CCCC2)C(=O)N1CCS(=O)(=O)Oc1ccccc1	0	0	0	64.7	0	0
CCc1nnc(NC(=O)CSc2nnc(Cc3ccccc3)n2Cc2ccccc2)s1	0	0	0	0	0	0
O=C(COC(=O)c1cncc(Br)c1)NCc1ccco1	0	0	+	0	0	97.1
CCOC(=O)c1c(-c2ccc(C)o2)csc1N	0	0	+	69	0	52
COc1cccc2sc(Nc3nnc(-c4ccc(F)cc4)o3)nc12	0	0	0	0	0	0
Cc1nnc(SCC(=O)Nc2ccc3c(c2)OCO3)n(N)c1=O	0	0	+	0	0	+
COc1cc(N(C)C)c([N+](=O)[O-])cc1C(=O)N1CCN(Cc2ccccc2)CC1	0	0	0	0	0	0
O=C(O)CCN1C(=O)C(=C2CCCCCC2)SC1=S	0	45	0	0	0	0
CC(C)OCCCn1c(=NC(=O)c2ccncc2)c(C#N)cc2c(=O)n3ccccc3nc21	0	0	?	98	0	?
COC(=O)c1ccc(CN2C(=O)NC3(CCCCC3C)C2=O)o1 (stereo unspecified)	0	0	0	70	0	0
O=C(O)/C(=C/c1ccco1)NC(=O)c1ccccc1	0	0	+	0	0	72.1
SMILES	APOBEC3A inh	PABP1 MLLE inh	PABP FP inh	PHOSPHO1 block	APOBEC3G inh	eIF4H FP inh
C=CCn1c(-c2cc3cccc(OC)c3o2)n[nH]c1=S	0	0	+	0	0	?
CCn1c(SCc2nc3sc(C(=O)O)c(C)c3c(=O)[nH]2)nc2ccccc21	0	0	+	0	0	83.3
COc1ccccc1N(CC(=O)Nc1ccc(S(=O)(=O)N2CCCCC2)cc1)S(C)(=O)=O	0	0	0	0	0	0
CC1CN(C(=O)c2cccc(S(=O)(=O)Nc3ccc(Cl)cc3)c2)CC(C)O1 (stereo unspecified)	0	0	+	0	0	+
CCc1nnc(NC(=O)CCC(=O)N2CCN(CCOc3ccc(C)cc3)CC2)s1	0	0	0	0	0	50
COc1ccccc1C(=O)COC(=O)CCNS(=O)(=O)c1ccc(C)c(C)c1	0	0	-	-	0	-
Cc1ccc(S(=O)(=O)CCC(=O)OCC(=O)Nc2cc(F)ccc2C)cc1	0	0	-	-	0	-
O=C(Nc1ccccc1)C1=C[C@@H](C2CC2)C[C@@H](OCc2ccc(CO)cc2)O1	0	0	0	0	0	0
Cc1ccc(/C(N)=N/OC(=O)CSc2ccccc2)cc1	0	0	0	0	0	0
CCOC(=O)c1ccc2c(c1)nc(SC/C(O)=C(\C#N)c1nc3ccccc3[nH]1)n2CC	0	0	0	87.7	0	0
CCCCn1c2ccc(F)cc2c2nnc(SCCN3CCOCC3)nc21	0	45	0	0	0	0
O=C1CC(=O)N(Cc2ccco2)C(=O)N1	0	0	0	0	0	?
CCCN(CCC)CCCNC(=O)C(NS(=O)(=O)c1ccc2c(c1)CCC(=O)N2)c1ccccc1 (stereo unspecified)	0	0	0	0	0	0
NC(=O)c1c(NC(NC(=O)c2ccco2)C(=O)c2ccc(Cl)cc2)sc2c1CCCC2 (stereo unspecified)	0	0	0	100	0	0
CN(CC(=O)Nc1c(Cl)cccc1Cl)C(=O)Cc1ccc2c(c1)CCC2	0	0	-	-	0	-
Cn1c(SCC(=O)NCc2ccco2)nnc1-c1ccccc1	0	0	0	0	0	0
Clc1ccc(Nc2nc3ccccc3n3nnnc23)cc1	0	0	0	0	0	0
C[C@@H]1CN([C@H](C)CO)C(=O)c2cc(Br)cnc2O[C@H]1CN(C)C(=O)Cc1ccncc1	-	0	-	-	-	-
COc1ccc(OC)c(CCNC(=O)C(C)n2nc(C)c3c(C)n(-c4ccccc4)nc3c2=O)c1 (stereo unspecified)	0	0	0	70	0	0
O=C(NCc1ccccn1)C1CCC(CNS(=O)(=O)c2cccc3nsnc23)CC1 (stereo unspecified)	0	0	0	63	0	0
O=c1cc(Cn2ccnc2)c2cc(O)ccc2o1	0	0	0	0	0	0
CCOc1ccc2[nH]c(=O)c(CN(C(=O)N3CCOCC3)C3CC3)cc2c1	-	-	0	0	-	0
O=c1oc2ccccc2c(Nc2cccc(O)c2)c1[N+](=O)[O-]	0	0	+	0	0	84
CCN(C(=O)c1ccc(NC(C)=O)cc1)c1ccccc1C	0	0	0	0	0	0
COc1ccc(N2CCN(c3oc(-c4ccco4)nc3C#N)CC2)cc1	0	0	0	0	0	100.5
CCCCn1c(-c2ccoc2C)n[nH]c1=S	0	0	?	0	0	0
O=C1COc2ccc(S(=O)(=O)N3CCCC3)cc2N1	0	0	0	0	0	0
CC(=O)c1ccc(NC(=O)CCCN2C(=O)COc3ccc(C)cc32)cc1	0	0	0	70	0	0
COc1ccc(CN2C(=O)c3cccnc3C2=O)cc1S(=O)(=O)NC1CCCCC1	0	0	0	69.0	0	0
Cc1ccc(CN2CCN(Cc3c[nH]c4ccccc34)CC2CCO)o1 (stereo unspecified)	0	0	0	0	0	0
